Out of some 2,300 compounds screened, about 790 (34%) were called active. The rule behind the calls is not given here. The list shows a part of the results. Where a call stands in place of a potency, no number is given. Potency and affinity values are given separately.

The test is described as follows: THP-1 cell cytotoxicity, dose response, cytotoxicity control for non-replicating M. tuberculosis project (AID 489025). The note with it: THP-1 cell viability; series mostly up to 40 µM.
As for `CC(=O)c1c(O)cc(=O)n(-c2ccccc2)c1-c1ccc(C)cc1`, the compound was classed as inactive.
For the compound `O=C(Nc1nnc(C2=COCCO2)o1)c1cccc(C(F)(F)F)c1`, the outcome was inactive.
The entry for `O=C(N/N=C/c1ccc(O)cc1)c1cccc(C(F)(F)F)c1` is “inactive”; for `Cc1cc(NC(=O)COC(=O)COc2ccc(C(=O)c3ccccc3)cc2)no1` it is “inactive”; for `CC1=NN(C(=O)c2ccc(C)o2)C(O)(c2ccccc2)C1` (stereo not drawn) it is “inactive”.
With `CC1=NN(C(=O)c2ccccc2F)C(O)(c2ccc(Cl)cc2)C1` (stereo not drawn), the compound was called inactive.
The same measure for `CC1=NN(C(=O)c2ccccc2Cl)C(O)(c2ccccc2)C1` (stereo not drawn): “inactive”; for `CC1=NN(C(=O)COc2ccccc2)C(O)(c2ccccc2)C1` (stereo not drawn): “inactive”.
With `CSc1ccc(COC(=O)CCS(=O)(=O)c2ccc(C)cc2)cc1`, the compound was classed as inactive.
As for `CCc1nnc(NC(=O)CN2CCN(c3ccccc3F)CC2)s1`, the outcome was inactive.
Consider `CCOC(=O)COc1c(-c2ccc(OC)cc2)oc2ccccc2c1=O`, for which the compound was classed as inactive.
As to `O=C(OCc1nnc(-c2ccccc2)o1)c1cc([N+](=O)[O-])ccc1Cl`, the call was inactive.
Take `CCCOc1ccc(N2CC(C(=O)Nc3ccccc3F)CC2=O)cc1` (stereo not drawn): the call was inactive.
On to `O=C(NC(=S)N1CCN(Cc2ccc3c(c2)OCO3)CC1)c1ccc(Cl)cc1`, for which the compound was classed as inactive.
The entry for `Nc1ccc(Nc2ccccc2)cc1` is “inactive”; for `CC(C)=CCN1CCN(CCC2=C(C)CCCC2(C)C)CC1CCO` (stereo not drawn) it is “inactive”; for `CC(C)c1ccc(OCC(=O)NC2=NCCS2)cc1` it is “inactive”.
The same measure for `O=C(/C=C/Nc1ccccc1O)c1ccco1`: “inactive”.
The same measure for `O=C(Oc1ccccc1)c1ccc(NC(=O)c2ccco2)cc1`: “inactive”; for `CC1=NN(C(=O)COc2ccccc2C)C(O)(c2ccc(Cl)cc2)C1` (stereo not drawn): “inactive”.
As for `CC(C)(C)OC(=O)N/N=C\c1ccc(OC(=O)c2ccco2)cc1`, the compound was classed as inactive.
The same measure for `O=C(CNC(=O)c1ccc(Br)cc1)c1ccc(Br)cc1`: “inactive”; for `O=C(Nc1nccs1)c1ccc(Br)cc1`: “inactive”.
For the compound `O=C(CNC(=O)c1ccccc1)OC1CCCCC1`, the result was inactive.
Consider `O=[N+]([O-])c1ncccc1Oc1nc(-c2cccnc2)nc2ccccc12`, for which the result was inactive.
On to `CCOc1ccc(N2CC(=O)Nc3ccccc3NCC2=O)cc1`, for which the compound was classed as inactive.
Turning to `COC(=O)c1ccc(COC(=O)c2ccccn2)cc1`, the compound was called inactive.
Turning to `CCOc1cc(/C=N/NC(=O)c2ccccn2)ccc1OC(=O)c1cccs1`, the call was inactive.
With `CCOc1ccc(OCc2ccc(C(=O)OCc3ccccn3)o2)cc1`, the outcome was inactive.
The same measure for `O=C(N[C@@H]1C[C@H]2CC[C@@H]1C2)c1ccco1`: “inactive”; for `Clc1ccc(SCCOCCN2CCc3ccccc3C2)cc1`: “inactive”; for `O=C(OCn1nnc2ccccc2c1=O)c1cccs1`: “inactive”.
The same measure for `COc1ccccc1C1=NOC(COC(=O)c2ccc([N+](=O)[O-])cc2)C1` (stereo not drawn): “inactive”; for `Fc1ccc(-c2nnc(CSc3nnc(-c4cccs4)o3)o2)cc1`: “inactive”; for `COc1cccc(OCc2nnc(-c3cccs3)o2)c1`: “inactive”.
For the compound `Fc1ccc(-c2nnc(-c3ccc(F)cc3)o2)cc1`, the outcome was inactive.
The entry for `Cc1ccc(-c2nnc(-c3cccs3)o2)cc1` is “inactive”; for `O=C1N=c2ccccc2=C1c1c(O)n(-c2cccc(F)c2)[nH]c1=O` it is “inactive”; for `CCCn1nnnc1NCc1ccc(C(C)C)cc1` it is “inactive”.
The entry for `Cc1ccnc(-n2c(C)cc(/C=C3\C(=O)NC(=S)N(C)C3=O)c2C)c1` is “inactive”; for `CCn1c(O)c(C(=O)CC2NCCc3ccccc32)c(=O)n(CC)c1=S` (stereo not drawn) it is “inactive”.
Turning to `Cc1cc(C)c2c(=O)n(CC(=O)Nc3cccc(Cl)c3C)sc2n1`, the outcome was inactive.
The entry for `CCOc1ccc(NC(=O)CCc2ccc(C)o2)cc1` is “inactive”.
The same measure for `Cc1ccc(OC(=O)CCS(=O)(=O)c2ccc(C)cc2)cc1`: “inactive”; for `COC(=O)c1ccc(COC(=O)CCS(=O)(=O)c2ccc(C)cc2)cc1`: “inactive”.
As to `COC(=O)COc1ccc(-c2ccccc2)cc1C=O`, the call was inactive.
The same measure for `COc1ccc(-c2cc(=O)oc(-c3cccc(C)c3)n2)cc1`: “inactive”; for `COc1ccc(OCCOC(=O)CCS(=O)(=O)c2ccc(C)cc2)cc1`: “inactive”; for `COc1ccc(-c2cc(O)cc(O)c2)cc1`: “inactive”.
As to `COC(=O)COc1ccc2c(=O)c(-c3ccccc3)coc2c1`, the call was inactive.
`Cc1cc(Br)ccc1OCC(=O)NNC(=O)C(=O)Nc1ccccc1`: the outcome was inactive.
`O=C1CCCC(O)=C1C=Nc1ccc2c(c1)oc1ccccc12`: the compound was classed as inactive.
The entry for `C(#CCN1CCOCC1)COCc1ccccc1` is “inactive”; for `CC(CCc1ccccc1)NC(=O)COC(=O)c1cccs1` (stereo not drawn) it is “inactive”; for `Cc1nc2scc(-c3ccccc3)c2c(=O)o1` it is “inactive”.
For the compound `CCN(CC)c1ccc(NC2CC(=O)N(CCc3ccc(OC)cc3)C2=O)cc1` (stereo not drawn), the outcome was inactive.
The entry for `O=C(OCc1nnc(-c2ccccc2)o1)c1ccc(Br)o1` is “inactive”.
Regarding `CCCOC(=O)c1ccc(NC(=O)C2C3C=CC(O3)C2C(=O)O)cc1` (stereo not drawn), the call was inactive.
The entry for `C=CCNc1nc(C(=O)OCC(=O)c2cccc(Br)c2)cs1` is “inactive”.
The entry for `Fc1cccc2sc(N3CCCC3)nc12` is “inactive”.
In the case of `Cc1ccc(NC(=S)C2=C(O)c3sccc3N(C)S2(=O)=O)cc1`, the call was inactive.
The entry for `Cc1ccc(C(=O)N/N=C/C=C/c2ccccc2)cc1` is “inactive”; for `O=C(CCNc1ccc(Cl)c(C(F)(F)F)c1)c1ccco1` it is “inactive”.
Take `C/C(=N\NC(=O)c1ccccc1)c1nc2ccccc2n1C`: the compound was called inactive.
Turning to `O=C(NCCSc1ccccc1)c1ccc(Br)cc1`, the call was inactive.
The entry for `COc1ccc(NC(=O)c2nc3ccccc3s2)cc1` is “inactive”; for `CN(C)c1ccc(NC(=O)COC(=O)c2cc(Cl)ccc2[N+](=O)[O-])cc1` it is “inactive”; for `CCOC(=O)CNc1ccc(C(=O)OCC)cc1[N+](=O)[O-]` it is “inactive”.
Consider `CC(C)=CCN1CCN(Cc2cn(C(C)C)c3ccccc23)CC1CCO` (stereo not drawn), for which the result was inactive.
For `COc1cccc2cc(-c3nc4ccccc4[nH]3)c(=O)oc12`, the call was inactive.
The entry for `CSc1nc(=S)cc(C)[nH]1` is “inactive”; for `CC(NC(=O)c1cc([N+](=O)[O-])cc([N+](=O)[O-])c1)c1ccc(-n2ccnc2)cc1` (stereo not drawn) it is “inactive”.
Consider `COc1ccccc1NC(=O)c1cnc(SC)nc1`, for which the outcome was inactive.
Regarding `COc1cccc(NC(=O)c2cnc(SC)nc2)c1`, the result was inactive.
Regarding `Cc1ccc(S(=O)(=O)NCc2ccc(C(=O)NCCCN3CCC(Cc4ccccc4)CC3)cc2)cc1`, the compound was classed as inactive.
As to `Nc1c(Cl)cc(Cl)cc1C(=O)OCC(=O)N1CCCC1`, the call was inactive.
As for `COc1ccccc1-c1cc(SC)c(C#N)c(=O)o1`, the compound was called inactive.
Regarding `COc1ccccc1-c1nnc(-c2ccc(C)cc2)o1`, the call was inactive.

The values are drawn from PubChem BioAssay AID489025 (Southern Research Specialized Biocontainment Screening …, 2010).
